Results reported in PubChem BioAssay.
Several values for one entry are separate records, joined by “and”; a condition that tells them apart may be missing. Equal entries are not always repeated. Activity calls are given as the source filed them.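 How the source made its calls, unless noted: active means compounds whose cell count with miR-34 switched on is under 0.7 times the count with it off; inactive means the rest.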

What was measured:
[1] = EMT-state selective cytotoxicity in co-culture – imaging, PC-3E GFP, TEM4-18 mCherry, primary screen (AID 1345086;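 active means compounds killing one labelled cell type while sparing the other, by normalised counts and ratio limits, not self-fluorescent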;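 on all read-outs here: cells exposed to compound for 72 h before imaging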;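 on red/green cell ratio (normalised): normalised mesenchymal count divided by normalised epithelial count so high means epithelial killing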); settings: PC-3E GFP / TEM4-18 mCherry co-culture, imaging cell counts, at 1 µM; for red/green cell ratio (normalised): actives lie on both sides, counts scaled to control wells, 1 = unselective
[2] = viability loss with induced miR-34 in A549 – imaging, A549 dox-inducible miR-34, nuclei and caspase counts, primary screen (AID 1347080); settings: A549 miR-34 inducible, Hoechst nuclei count, 48 h
[3] = measured here: epithelial PC-3E GFP cell survival
[4] = measured here: mesenchymal TEM4-18 mCherry cell survival
[5] = stronger effect = lower value, cell number ratio, induced over uninduced
[6] = measured here: relative caspase fold change +Dox/-Dox
[7] = measured here: total cells with miR-34 induction, stronger effect = lower value
[8] = measured here: total cells without miR-34 induction

Row | Compound | red/green cell ratio (normalised) [1] | normalised cell number [1, 3] | normalised cell number [1, 4] | fold change [2, 5] | fold change [2, 6] | cell count [2, 7] | cell count [2, 8]
1 | CC(C)OC(=O)CCC/C=C\C[C@@H]1[C@@H](/C=C/C(O)COc2cccc(C(F)(F)F)c2)[C@H](O)C[C@@H]1O (some centres undefined) | 0.87 (inactive) | 1.24 | 1.08 | 0.865 (inactive) | 1.12 | 8710 | 10100
2 | Cc1cc(CC(C)CC(C)(C)C)n(O)c(=O)c1 (centres undefined) (tested in a mixture with another compound) | 0.92 (inactive) | 1.04 | 0.95 | 1.25 (inactive) and 1.02 (inactive) | 0.741 and 0.825 | 2940 and 2820 | 2360 and 2770
3 | CC(=O)c1ccc2c(c1)Sc1ccccc1N2CCCN1CCN(CCO)CC1 | 1.02 (inactive) | 1.21 | 1.23 | 0.952 (inactive) | 0.758 | 8860 | 9300
4 | OC[C@@H](O)[C@H](O)[C@@H](O)[C@H](O)CO | 1.12 (inactive) | 0.97 | 1.08 | 0.853 (inactive) | 0.862 | 7670 | 9000
5 | CCC(CC)O[C@@H]1C=C(C(=O)OC)C[C@H](N)[C@H]1NC(C)=O | 0.99 (inactive) | 1.01 | 1 | 0.882 (inactive) | 1.08 | 8740 | 9910
6 | C[C@]12CCC(=O)C=C1[C@@H]1C[C@@H]1C1C2CC[C@@]2(C)C1[C@@H]1C[C@@H]1[C@@]21CCC(=O)O1 (some centres undefined) | 0.65 (inactive) | 1.4 | 0.91 | 1.02 (inactive) | 0.868 | 7990 | 7840
7 | CC1(C)O[C@@H]2CC3C4CCC5=CC(=O)C=C[C@]5(C)C4[C@@H](O)C[C@]3(C)[C@]2(C(=O)CO)O1 (some centres undefined) | 0.93 (inactive) | 1.22 | 1.14 | 0.861 (inactive) | 1.01 | 5940 | 6900
8 | NCCCC(N)C(=O)O (centres undefined) | 1.03 (inactive) | 0.99 | 1.02 | 0.906 (inactive) | 0.95 | 8560 | 9450
9 | COc1cc(O)cc(C(=O)c2ccccc2)c1S(=O)(=O)O | 1 (inactive) | 1.17 | 1.18 | 0.973 (inactive) | 0.886 | 9730 | 10000
10 | CC(=O)[C@@]12O[C@](C)(c3ccccc3)O[C@@H]1CC1C3CCC4=CC(=O)CC[C@]4(C)C3CC[C@@]12C (some centres undefined) | 1.21 (inactive) | 1.05 | 1.26 | 0.858 (inactive) | 1.15 | 5100 | 5940
11 | C[C@]12C=CC(=O)C=C1CCC1C2[C@@H](O)C[C@@]2(C)C1CC[C@]2(O)C(=O)COP(=O)(O)O (some centres undefined) | 1.33 (inactive) | 0.86 | 1.15 | 0.855 (inactive) | 1.09 | 6110 | 7150
12 | O=C1SCN(Cc2ccccc2)CN1Cc1ccccc1 | 0.9 (inactive) | 0.96 | 0.86 | 0.983 (inactive) | 0.637 | 8570 | 8710
13 | Cc1cc2nc3c(=O)[nH]c(=O)nc-3n(C[C@@H](O)[C@@H](O)[C@@H](O)COP(=O)(O)O)c2cc1C | 1.01 (inactive) | 1.03 | 1.04 | 0.895 (inactive) | 1.15 | 8530 | 9530
14 | C[C@]1(Cn2ccnn2)C(C(=O)O)N2C(=O)CC2S1(=O)=O (some centres undefined) | 0.89 (inactive) | 1.34 | 1.19 | 0.905 (inactive) | 0.742 | 8100 | 8960
15 | CSCC[C@H](NC(=O)[C@H](Cc1c[nH]c2ccccc12)NC(=O)[C@H](C)NC(=O)OC(C)(C)C)C(=O)N[C@@H](CC(=O)O)C(=O)N[C@@H](Cc1ccccc1)C(N)=O | 0.98 (inactive) | 1.15 | 1.13 | 0.979 (inactive) | 0.82 | 9410 | 9610
16 | C=C(C)C1CC=C(C)CC1 (centres undefined) | 0.93 (inactive) | 1.03 | 0.96 | 0.884 (inactive) | 1.07 | 8150 | 9220
17 | CCCC[C@@H](CC)COC(=O)C(C#N)=C(c1ccccc1)c1ccccc1 | 0.92 (inactive) | 1.19 | 1.09 | 0.897 (inactive) | 0.819 | 8030 | 8950
18 | Cc1cc(=O)c(C(=O)N[C@@H](C(=O)N[C@@H]2C(=O)N3C(C(=O)O)=C(CSc4nnnn4C)CSC23)c2ccc(O)cc2)c[nH]1 (some centres undefined) | 0.9 (inactive) | 1.24 | 1.12 | 0.93 (inactive) | 0.887 | 8940 | 9610
19 | CO/N=C(/C(=O)N[C@@H]1C(=O)N2C(C(=O)OCSC(=O)c3ccco3)=CCS[C@H]12)c1csc(N)n1 | 0.72 (inactive) | 1.31 | 0.94 | 0.907 (inactive) | 0.846 | 8470 | 9350
20 | CC(C)(CO)C(O)C(=O)NCCC(=O)NCCSSCCNC(=O)CCNC(=O)C(O)C(C)(C)CO (centres undefined) | 0.97 (inactive) | 0.82 | 0.8 | 0.968 (inactive) | 0.786 | 8560 | 8840
21 | C#C[C@]1(O)CCC2C3CCc4cc(OC5CCCC5)ccc4C3CC[C@@]21C (some centres undefined) | 0.98 (inactive) | 1.02 | 1 | 0.818 (inactive) | 0.977 | 4740 | 5800
22 | CC(=O)OCC(=O)[C@@]1(O)CCC2C3CCC4=CC(=O)C=C[C@]4(C)[C@@]3(Cl)[C@@H](Cl)C[C@@]21C (some centres undefined) | 1 (inactive) | 1.2 | 1.2 | 0.864 (inactive) | 1.22 | 6210 | 7190
